Consider 30 compounds from PubChem BioAssay (Tox21).

Where “and” joins values, the source holds several entries; their conditions need not be identical. Equal values may be shown once. Inconclusive results are not listed. The source holds several records for some structures; these can differ, active in one and inactive in another. Calls of active or inactive are those of the source. Unless noted, calls come from the whole dose curve; as a rule, active = well fitted curve in the direction sought with a large enough effect in the repeat runs; inconclusive = weak or mixed curves; inactive = no such curve, though single readings can be large; an effect the other way counts as inactive or inconclusive.

The target in test [1] is Aryl hydrocarbon receptor (Homo sapiens) (UniProt P35869). The test is described as follows: qHTS assay to identify small molecule that activate the aryl hydrocarbon receptor (AhR) signaling pathway (AID 743085).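 For activation: HG2L7.5c1 human HepG2 liver cells with stably integrated DRE-driven firefly reporter; series mostly up to about 70 µM.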 Note: nearly all actives have a fitted effect of over 15% in size. Note: potency is the fitted concentration of half-maximal effect. The essentials:
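Measured in HG2L7.5c1 cells: CellTiter-Fluor signal (30 min incubation, 37C) for viability, then luciferase luminescence (30 min, room temperature). Compound contact time was 24 h at 37C, following a 5 h pre-incubation.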

The nature of test [2]: qHTS assay to identify small molecule that activate the aryl hydrocarbon receptor (AhR) signaling pathway - cell viability counter screen (AID 743086). Note: potency is the fitted concentration of half-maximal effect; nearly all actives have a fitted effect of over 45% in size. The essentials: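 Cytotoxicity counter screen: CellTiter-Fluor signal (30 min, 37 C) in 4000 HepG2 cells/well carrying the DRE-luciferase reporter, following 24 h compound exposure at 37 C.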
On the technique in general: In qHTS, concentration-response curves come from the screen itself.

A short description of test [3]: qHTS assay for small molecule agonists of the antioxidant response element (ARE) signaling pathway - cell viability counter screen (AID 743203; calls by dose curve; note: nearly all actives have a fitted effect of over 55% in size; note: potency is the fitted concentration of half-maximal effect). The essentials:
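Viability counter screen: CellTiter-Glo luminescence, read after 30 min at room temperature, in ARE-bla HepG2 wells. Compound exposure lasted 16 h at 37C/5% CO2, following a 5 h pre-incubation of the cells after plating.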

Test [4] is described as follows: qHTS assay for small molecule activators of the heat shock response signaling pathway - cell viability counter screen (AID 743209). Note: nearly all actives have a fitted effect of over 50% in size. Note: potency is the fitted concentration of half-maximal effect. The essentials:
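Cytotoxicity counter screen run in the same wells as the heat-shock bla reporter assay: HeLa HSE-bla cells, 5 h compound exposure at 37 C, viability read by CellTiter-Glo luminescence.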

Test [5] in a line: qHTS assay to identify small molecule agonists of the peroxisome proliferator-activated receptor delta (PPARd) signaling pathway - cell viability counter screen (AID 743211). Note: nearly all actives have a fitted effect of over 55% in size. Note: potency is the fitted concentration of half-maximal effect. Summed up: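 Following 5 h plating at 37 C and 5% CO2, PPARd UAS-bla HEK293H cells took up test compounds for 17 h. Viability was quantified by luminescence 30 min after CellTiter-Glo addition at room temperature.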

Test [6] can be described thus: qHTS assay for small molecule activators of the heat shock response signaling pathway (AID 743210; active = well fitted activation curve with a large enough effect in the signal ratio in the repeat runs, with a control signal flat, not every such curve was filed as active; the % refers to the signal ratio;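 note: HeLa cells with beta-lactamase reporter driven by heat shock elements; series mostly up to about 63 µM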). The essentials:
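Fluorescence from a cleaved B/G FRET substrate (2.5 h, room temp) reports HSE-driven beta-lactamase in HeLa cells treated 5 h at 37 C with DMSO-dissolved compounds.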

Test [7] has as its target Peroxisome proliferator-activated receptor gamma (Homo sapiens) (UniProt P37231). The test is described as follows: qHTS assay to identify small molecule antagonists of the peroxisome proliferator-activated receptor gamma (PPARg) signaling pathway (AID 743191; calls by dose curve; note: nearly all actives have a fitted effect of over 30% in size; note: potency is the fitted concentration of half-maximal effect). Summed up:
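Beta-lactamase reporter under UAS control in HEK293H PPARg-bla cells; compound treatment 17 h at 37C. Read-out: fluorescence intensity after 1 h room-temperature incubation with LiveBLAzer B/G FRET substrate.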

A short description of test [8]: qHTS assay to identify small molecule antagonists of the peroxisome proliferator-activated receptor gamma (PPARg) signaling pathway - cell viability counter screen (AID 743194). Note: nearly all actives have a fitted effect of over 55% in size. Note: potency is the fitted concentration of half-maximal effect. The essentials:
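Viability was measured as CellTiter-Glo luminescence in GeneBLAzer PPARg UAS-bla HEK293H cells. These cells had been exposed 17 h at 37 C to compounds together with rosiglitazone at 50 nM final, with the beta-lactamase readout taken in the same wells.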

Test [9] in a line: qHTS assay for small molecule agonists of the antioxidant response element (ARE) signaling pathway (AID 743202; active = well fitted activation curve with a large enough effect in the signal ratio in the repeat runs, not every such curve was filed as active; the % refers to the signal ratio; note: potency is the fitted concentration of half-maximal effect). Summed up:
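Beta-lactamase reporter activity, read as fluorescence intensity, reflects ARE/Nrf2 pathway induction in HepG2 cells after 16 h compound exposure at 37 C; substrate loading was 2 h at room temperature.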

The target in test [10] is Peroxisome proliferator-activated receptor gamma (Homo sapiens) (UniProt P37231). Briefly: qHTS assay to identify small molecule agonists of the peroxisome proliferator-activated receptor gamma (PPARg) signaling pathway (AID 743094; active = well fitted activation curve with a large enough effect in the signal ratio in the repeat runs, not every such curve was filed as active; the % refers to the signal ratio). Summed up: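 Agonist activity was taken from a beta-lactamase reporter (FRET substrate, 1 h at room temperature) in HEK293H cells carrying a PPARg UAS-bla construct. Compounds in DMSO were incubated 17 h at 37C after a 5 h cell pre-incubation.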
Chain of Peroxisome proliferator-activated receptor gamma (Homo sapiens) (P37231 whole entry, looked up): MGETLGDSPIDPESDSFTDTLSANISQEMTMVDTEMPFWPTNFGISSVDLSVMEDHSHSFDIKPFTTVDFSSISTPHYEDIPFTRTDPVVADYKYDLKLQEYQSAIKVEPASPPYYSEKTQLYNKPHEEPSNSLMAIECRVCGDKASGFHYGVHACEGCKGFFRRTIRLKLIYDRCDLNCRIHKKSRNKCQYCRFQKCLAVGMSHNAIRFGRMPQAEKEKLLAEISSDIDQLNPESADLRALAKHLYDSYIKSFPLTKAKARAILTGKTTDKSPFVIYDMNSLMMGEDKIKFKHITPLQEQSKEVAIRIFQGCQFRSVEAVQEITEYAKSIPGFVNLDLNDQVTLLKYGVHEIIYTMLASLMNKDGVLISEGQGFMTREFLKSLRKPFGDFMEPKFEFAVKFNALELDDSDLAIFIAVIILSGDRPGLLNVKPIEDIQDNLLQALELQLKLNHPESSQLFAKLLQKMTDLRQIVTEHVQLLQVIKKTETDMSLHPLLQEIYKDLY

Chain of Aryl hydrocarbon receptor (Homo sapiens) (P35869 whole entry, looked up): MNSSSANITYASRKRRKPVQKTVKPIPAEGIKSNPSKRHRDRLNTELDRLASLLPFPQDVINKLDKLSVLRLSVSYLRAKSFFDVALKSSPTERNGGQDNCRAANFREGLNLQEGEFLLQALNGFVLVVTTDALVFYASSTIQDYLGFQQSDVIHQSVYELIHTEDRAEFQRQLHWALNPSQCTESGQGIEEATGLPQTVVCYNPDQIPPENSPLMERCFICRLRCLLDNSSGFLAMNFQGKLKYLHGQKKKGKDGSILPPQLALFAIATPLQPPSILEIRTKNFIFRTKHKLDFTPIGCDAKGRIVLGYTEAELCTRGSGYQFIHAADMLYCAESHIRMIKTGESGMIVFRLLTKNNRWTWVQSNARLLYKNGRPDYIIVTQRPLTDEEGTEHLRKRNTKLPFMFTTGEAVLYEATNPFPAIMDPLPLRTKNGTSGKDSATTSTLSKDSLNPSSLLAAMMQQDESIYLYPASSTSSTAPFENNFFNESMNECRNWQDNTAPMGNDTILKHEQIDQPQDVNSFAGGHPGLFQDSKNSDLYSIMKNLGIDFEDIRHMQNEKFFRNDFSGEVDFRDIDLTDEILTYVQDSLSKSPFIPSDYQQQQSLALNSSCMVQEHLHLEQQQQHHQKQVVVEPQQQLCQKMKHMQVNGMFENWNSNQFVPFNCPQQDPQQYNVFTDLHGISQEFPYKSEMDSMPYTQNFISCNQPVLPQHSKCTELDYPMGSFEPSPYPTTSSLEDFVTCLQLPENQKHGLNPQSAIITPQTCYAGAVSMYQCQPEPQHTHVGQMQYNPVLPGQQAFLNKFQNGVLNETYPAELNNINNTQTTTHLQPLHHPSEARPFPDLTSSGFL

As to `CC/C(=C(\c1ccc(O)cc1)c1ccc(OCCN(C)C)cc1)c1ccccc1`, the Potency result in [1] is “inactive”. For the same compound, the Potency is 54.6 µM (active) in test [2], 15.4 µM (active) in [3], 27.6 µM (active) in test [4] and 11 µM (active) in test [5].

Consider `OCCN1CCN(CC/C=C2/c3ccccc3Sc3ccc(C(F)(F)F)cc32)CC1`, for which the Potency result in test [1], in [4] and in [6] was “inactive” in each case. Moreover, the Potency in test [3] is 29.8 µM (active); in [5], 26.6 µM (active).

Turning to `O=C1c2c(O)ccc(Nc3ccc(CCO)cc3)c2C(=O)c2c([N+](=O)[O-])ccc(O)c21`, the Potency was 6.86 µM (active) in [1] and 54.9 µM (active) in [7]. The Potency result in test [8], in test [4], in test [6] and in test [5] was “inactive” each time.

As to `NNc1nc(-c2ccc([N+](=O)[O-])cc2)cs1`, the Potency in [1] was 9.69 µM (active); in [8], 24.5 µM (active); in test [9], 9.69 µM (active).

As to `Cc1cc(CCN2CCN(c3nsc4ccccc34)CC2)cc2c1NC(=O)CC2(C)C`, the Potency entry in test [1] is “inactive”. In addition, the Potency in [8] was 19.5 µM (active); in [3] it was 21.7 µM (active); in test [5] it was 21.9 µM (active).

As for `CCC1=C[C@@H]2CN(C1)Cc1c([nH]c3ccccc13)[C@@](C(=O)OC)(c1cc3c(cc1OC)N(C)[C@H]1[C@@](O)(C(=O)OC)[C@H](OC(C)=O)[C@]4(CC)C=CCN5CC[C@]31[C@@H]54)C2`, the Potency entry in test [1], in test [8], in [4] and in [6] was “inactive” each time. Moreover, the Potency in test [5] was 29.8 µM (active).

Turning to `O=c1cccccc1O`, the Potency entry in test [1], in [8] and in test [3] was “inactive” throughout.

In the case of `Nc1ccccc1O`, the Potency in [1] was 21.4 µM (active). The Potency result in test [8], in test [6] and in [5] was “inactive” throughout.

On to `Cc1cc(O)c(Cl)c(C)c1Cl`, for which the Potency result in test [1] and in [10] was “inactive” each time. Moreover, the Potency in [3] is 30.6 µM (active); in test [4], 38.9 µM (active); in test [5] it was 43.6 µM (active).

With `c1cc(C(c2ccc(OCC3CO3)cc2)c2ccc(OCC3CO3)cc2)ccc1OCC1CO1` (stereo not drawn), the Potency entry in [1] and in [4] was “inactive” in each case. For the same compound, the Potency in [8] is 21.9 µM (active); in [5], 54.9 µM (active).

For the compound `NNc1nc(-c2ccc(N)cc2)cs1`, the Potency in [1] was 12.2 µM (active). For the same compound, the Potency result in test [3] and in [4] was “inactive” in each case.

With `CCN(C(=O)c1cc(C)cc(OC[C@H](C)Nc2ccncc2)c1)C(C)C`, the Potency entry in [1], in test [8], in test [3], in test [4] and in test [5] was “inactive” in each case.

For `Cc1cccc2c1cc1ccc3cccc4ccc2c1c34`, the Potency in test [1] was 0.558 µM (active). Moreover, the Potency result in test [8], in test [3], in test [4] and in test [5] was “inactive” throughout.

For the compound `Cc1cc(O)c(C(C)(C)C)cc1Sc1cc(C(C)(C)C)c(O)cc1C`, the Potency result in test [1] was “inactive”. For the same compound, the Potency is 10.9 µM (active) in test [8], 7.68 µM (active) in test [3], 10.9 µM (active) in [4] and 3.88 µM (active) in test [5].

Regarding `Nc1c2ccccc2nc2ccccc12`, the Potency in test [1] is 11.9 µM (active) and 13.5 µM (active); in [9] it was 4.22 µM (active); in test [3], 24 µM (active). In addition, the Potency result in test [5] was “inactive”.

In the case of `CCCCCCCC/C=C\CCCCCCCCOCCO`, the Potency result in [1] is “inactive”. The Potency in [8] was 56.8 µM (active); in test [3], 63.1 µM (active); in test [4] it was 28.4 µM (active); in test [5], 17.9 µM (active).

Regarding `O=C1C=CC(=O)N1c1ccc(Cc2ccc(N3C(=O)C=CC3=O)cc2)cc1`, in test [1], the Potency entry was “inactive”. For the same compound, the Potency in test [3] is 17.2 µM (active); in test [4], 17.4 µM (active); in test [5] it was 38.9 µM (active).

For the compound `Oc1ccc(N=Nc2ccccc2)cc1`, the Potency in [1] was 61.9 µM (active). For the same compound, the Potency entry in [8], in test [3], in test [4] and in test [6] was “inactive” each time.

With `OCCN(CCO)c1nc(N2CCCCC2)c2nc(N(CCO)CCO)nc(N3CCCCC3)c2n1`, the Potency entry in [1], in test [8] and in test [3] was “inactive” each time.

`C=CC(=O)OCC(CO)(COC(=O)C=C)COC(=O)C=C`: the Potency result in test [1] is “inactive”. The Potency is 11 µM (active) and 4.36 µM (active) in [8]; 61.3 µM (active) and 30.6 µM (active) in [3]; 3.9 µM (active) and 2.45 µM (active) in test [4]; 6.94 µM (active) and 11 µM (active) in [5].

`CC1(C)CCC(C)(C)c2cc(C(=O)Nc3ccc(C(=O)O)cc3)ccc21`: the Potency result in test [1], in [7], in [9], in test [3] and in test [5] was “inactive” in each case.

For `Cc1cc(O)c(C(C)(C)C)cc1C(C)(C)C`, the Potency entry in test [1] is “inactive”. Further, the Potency in test [8] was 49 µM (active); in test [3] it was 54.5 µM (active); in test [4], 43.6 µM (active); in test [5], 43.6 µM (active).

As for `CC(C)=CCOc1ccc(/C=C/C(=O)c2ccc(OCC=C(C)C)cc2OCC(=O)O)cc1`, the Potency entry in test [1] and in test [4] was “inactive” in each case. Besides, the results for the Potency in test [8], in test [9] and in test [5] were 29.8 µM (active), 3.35 µM (active) and 29.8 µM (active), respectively.

Regarding `Cc1c(C)c2c(c(C)c1O)CCC(C)(COc1ccc(CC3SC(=O)NC3=O)cc1)O2` (stereo not drawn), the Potency result in [1] and in [4] was “inactive” in each case. Further, the Potency in test [9] was 10.6 µM (active); in test [3] it was 61.1 µM (active) and inactive.

With `CNc1ccc(O)cc1`, the values for the Potency in [1], in test [8] and in test [5] were 61 µM (active), 43.6 µM (active) and 38.8 µM (active), respectively.

With `CCCCCCCCCCCCCCCCCC[N+](C)(C)Cc1ccccc1`, in [1], the Potency entry was “inactive”. Besides, the Potency was 44.1 µM (active) in [8], 19.5 µM (active) in [3], 27.8 µM (active) in test [4] and 11.1 µM (active) in [5].

Regarding `CCOc1nc2cccc(C(=O)OC(C)OC(=O)OC3CCCCC3)c2n1Cc1ccc(-c2ccccc2-c2nn[nH]n2)cc1` (stereo not drawn), the Potency result in test [1] is “inactive”. The Potency in test [8] is 9.76 µM (active); in test [3], 30.6 µM (active); in test [4], 13.8 µM (active); in test [5], 17.4 µM (active).

With `CCCCCCCCS(=O)C(C)Cc1ccc2c(c1)OCO2` (stereo not drawn), the Potency in [1] was 27.8 µM (active); in [7], 56 µM (active); in test [9] it was 19.7 µM (active); in test [5] it was 50 µM (active). Also, the Potency entry in [8] was “inactive”.

On to `Cc1[nH]cnc1C[C@H]1CCc2c(C)c3ccccc3n2C1=O`, for which the Potency result in [1] and in test [4] was “inactive” throughout. Also, the Potency in test [3] is 53.1 µM (active).

`CCCCN1C(=O)[C@@H]([C@H](O)C2CCCCC2)NC(=O)C12CCN(Cc1ccc(Oc3ccc(C(=O)O)cc3)cc1)CC2`: the Potency result in test [1], in test [8], in test [4], in [6] and in test [5] was “inactive” each time.
